PLCg1 inh: inhibitors of human phospholipase C gamma1. P19174. purified PLC-gamma1, fluorogenic substrate, fluorescence. inhibition, % at 12.2 µM. 370,000 tested, 0.84% active. AID 720700; in the data active = inhibition above about 9.5%
Cardio protect: modulators protecting cardiomyocytes from myocardial damage; H9c2 cardiomyocytes, H2O2 injury protection, ATPLite, 2 h; protection from H2O2 cell death, % at 20 µM; 360,000 tested, 0.63% active; AID 588492;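 active = compounds giving at least 50% protection of heart cells from peroxide-induced death in the single-dose screen, raw or plate-pattern-corrected value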;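 also: 0% = DMSO wells with peroxide and 100% = DMSO wells without peroxide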
FAS TE block: blocks the thioesterase domain of human fatty acid synthase | P49327 | inhibition, % at 15 µM | recombinant FAS-TE, OMFH fluorogenic substrate, fluorescence endpoint | 360,000 tested, 0.67% active;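 active = compounds whose normalised, plate-corrected inhibition of enzyme fluorescence in the single-dose primary screen is 50% or more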;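 also: 0% = DMSO with enzyme and 100% = substrate without enzyme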
PLC-beta3 inh: PLC-beta3 (human) inhibition, primary screen; AID 720704; Q01970; 370,000 tested, 0.18% active; inhibition, % at 12.2 µM; Purified PLC-beta3, fluorogenic substrate, fluorescence; in the data active = inhibition above about 11%;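 also: 0% = median of compound wells on plate and 100% = full blocker control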
Starred values were filed as active, the others as inactive; . = no result given. The list is not random: actives were taken first. Their share in the collection is about 2.2%.

SMILES	PLCg1 inh	Cardio protect	FAS TE block	PLC-beta3 inh
O=C(/C=C/c1ccccc1)NC(=S)NNC(=O)c1cnccn1	5	57*	-6	-9
CCOC(=O)C1CCN(c2cc3c(cc2NC(=O)c2ccccc2Cl)n(C)c(=O)n3C)CC1	-170	56*	9	-242
COc1ccc(C(C(=O)NCCC(C)C)N(CCCO)C(=O)c2snc(C(N)=O)c2N)cc1OC (stereo unspecified)	-35	9	-5	-52
COc1c(C)cc(Br)cc1C(=O)Nc1cccc(-c2nc3ncccc3o2)c1	-4	115*	16	-6
CCCN1Cc2cccc(C(N)=O)c2C1=O	-1	59*	-10	2
CC1(c2ccccc2)CC(C)(C)N2C(=O)C3(C(C#N)=C(N)Oc4cc(O)ccc43)c3cccc1c32 (stereo unspecified)	-1	-18	52*	1
C[C@H](O)[C@@H]1CN2CCc3c([nH]c4cccc(-c5ccccc5)c34)[C@@H]2C[C@@H]1N(C)C(=O)C1CCCCC1	-272	.	.	-301
CCOC(=O)CNS(=O)(=O)c1cc(-c2n[nH]c(=O)c3ccccc23)ccc1C	3	61*	-3	3
COc1ccc2[nH]c(=O)c(CN(Cc3ccco3)C(c3nnnn3Cc3ccccc3)C(C)C)cc2c1 (stereo unspecified)	-10	51*	-2	-10
Cc1cc(C)cc(NC(=O)CSc2ccc(-c3ccccn3)nn2)c1	0	67*	-6	-5
Cn1c(=O)c2cc(S(=O)(=O)N3CCN(CCO)CC3)ccc2n(C)c1=O	-1	.	.	0
COc1ccc(CCNC(=O)c2c(N)[nH]c(C(=O)c3ccccc3)c2-c2ccc(N(C)C)cc2)cc1	-20	.	.	-31
O=C1SC(SC(=Nc2ccccc2)Nc2ccccc2)C(=O)N1c1ccccc1 (stereo unspecified)	0	-1	8	14*
COc1ccc(CNC2CCC23CCCCC3)cc1OC (stereo unspecified)	0	.	.	4
Cc1nc2sc3c(c2c(=O)[nH]1)CCC3	2	40	-7	1
O=C(CNC(=O)c1cccc(F)c1)N/N=C/c1cc(Br)ccc1OC(=O)/C=C/c1ccco1	-9	57*	46	-5
COC(=O)[C@]12C[C@H](CC(=O)NCc3ccc(OC)c(OC)c3)C(=O)N(CCc3ccc(OC)c(OC)c3)C1=C[C@H](C(C)C)O[C@@H]2C1CC1	2	.	.	-1
Cc1ccccc1C(C(=O)NCc1ccccc1)N(Cc1ccco1)C(=O)c1ccccn1 (stereo unspecified)	1	51*	0	-2
C=CCn1cnc2c(c1=O)c1nc3ccccc3nc1n2-c1ccc(C)cc1	-64	.	.	-64
COC(=O)c1ccc(Oc2nc(NC(C)C)nc(N(C)C)n2)cc1	3	-1	-1	15*
Cc1ccc(Nc2n[nH]c(C)c2[N+](=O)[O-])cc1	0	-1	-5	1
CCOC(=O)c1oc2ccc(CNC(C)(C)C)c(Cl)c2c1C	12*	2	-12	6
C=CCN(C)CC#Cc1ccc(F)cc1	1	.	.	0
Cc1cc(Nc2ccccc2C(=O)O)nc2nc3ccccc3c(=O)n12	1	81*	-6	3
CCN(CC)C(=O)CNc1nnnn1-c1ccccc1	2	.	.	6
SMILES	PLCg1 inh	Cardio protect	FAS TE block	PLC-beta3 inh
Fc1ccc(-n2cc(-c3ccccc3)c3c(=S)nc[nH]c32)cc1	-1	85*	16	-15
O=c1cc(-c2ccccc2)cc(-c2ccccc2)n1O	-3	63*	-4	-3
COc1ccc(N(CC(=O)Nc2cccc(C(C)=O)c2)S(=O)(=O)c2ccc(NC(C)=O)cc2)cc1	1	73*	2	-9
O=c1c2cccc3c2c(nn1CN1CCOCC1)-c1ccccc1-3	.	75*	-2	.
CN(CCO)c1ccc2c(c1)Oc1ccccc1CN(Cc1cn(Cc3ccc(F)cc3)nn1)S2(=O)=O	-1	.	.	0
Cc1nc2ccc(NC(=O)c3cc(Cl)ccc3F)cc2c(=O)[nH]1	-7	.	.	-5
O=c1[nH]cnc2sc3c(c12)CCC3	2	60*	-6	-7
CC1(C)Cc2c(c(N3CCOCC3)nc3sc4c(NN)ncnc4c23)CS1	-14	59*	4	-16
Cc1cccc(NS(=O)(=O)c2ccc3[nH]c(=O)[nH]c3c2)c1C	-1	6	0	-5
COc1ccc(CCNC(=O)c2cc(C(=O)c3cc(C)ccc3O)cn(CCc3ccc(OC)cc3)c2=O)cc1	-2	65*	10	3
CC(=O)c1cccc(NC(=O)c2cccc3c(-c4cccc(C(N)=O)c4)coc23)c1	-2	6	-5	-2
CCc1c(C)nc(Nc2nc(C)c3ccc(OC)cc3n2)[nH]c1=O	-2	66*	0	-4
Cc1cc(O)c(C=Nc2ccc(N3CCOCC3)cc2)c(C)c1Cl	-19	83*	-37	-28
Cc1ccccc1N(CC(=O)NC1CCCCC1)C(=O)c1csnn1	1	-1	-3	0
COc1cc(/C=N/NC(=O)c2cc(O)cc(O)c2)ccc1OC(=O)c1ccccc1	2	56*	2	-12
Cn1c(=O)c2c(nc(CN3CCN(C(=O)c4ccco4)CC3)n2CCc2ccccc2)n(C)c1=O	1	3	-7	2
CCOC(=O)C(C(C)=O)c1nc(C)nc2c1nnn2Cc1ccccc1Cl (stereo unspecified)	13*	9	17	2
O=C(Cn1c(=O)n(-c2ccccc2)c(=O)c2sccc21)NCc1ccccc1	3	8	-4	6
CCN(c1ccccc1)S(=O)(=O)c1ccc(OCc2c(C)noc2C)cc1	2	-12	21	2
COc1cccc(NC(=O)c2ccc(N3C(=O)C4CC=CCC4C3=O)cc2)c1 (stereo unspecified)	5	-7	0	-4
Cc1cc(NS(=O)(=O)c2ccc(NC(=O)CSc3nc4sc(C)c(C)c4c(=O)n3Cc3ccco3)cc2)nc(C)n1	-4	.	.	-1
COc1ccc(-c2nn3c(-c4ccco4)nnc3s2)cc1OC	-13	77*	-2	-21
Cc1ccc(-c2nnn(CCC(=O)N3CCCCC3C)n2)cc1 (stereo unspecified)	13*	-6	-7	10
COc1ccc(S[C@]2(C(=O)N3CCCC3)CC(=O)N(C(=O)C3CC3)[C@@H]2c2ccc(OC)cc2)cc1	1	.	.	2
Cc1[nH]n(-c2ccccc2)c(=O)c1C(C[N+](=O)[O-])c1ccc(Br)cc1 (stereo unspecified)	3	-38	10	4
Clc1ncnc2[nH]ccc12	-3	8	-10	2
